# Sampled rows, rich in hits. Any-hit rate of the full collection: about 4%.
# PK Bst: pyruvate kinase (B. stearothermophilus) modulation | purified pyruvate kinase, luminescence ATP production; ribose 5-phosphate activator present at AC10 | Potency, µM | 1.2% of 51,000 active | AID 361; in the data active = potency below about 11 µM; inconclusive = mostly about 12 µM to 25 µM;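 the screen sought inhibitors and activators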;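 also: potency is read from the fitted curve at half-maximal effect; scaled between full activation by ribose 5 phosphate and full inhibition by luteolin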
# Caspase-1 inhib: blocks human caspase-1 allosterically or competitively; Caspase-1 enzyme, Ac-WEHD-AFC fluorogenic rate; Potency, µM (titrated, usually from 57.5 µM), without a hit: top-dose activity change, negative = inhibition, hits mostly inhibitors; 0.03% of 75,000 active; AID 900;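 also: potency is read from the fitted curve at half-maximal effect; plate controls were vehicle for no effect and no substrate for full effect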
# HEK293 cAMP cs: counter-screen for TSHR agonists: cAMP increase in parental HEK293; parental HEK293 CNG cAMP sensor, membrane potential fluorescence; Potency, µM (doses to about 57.1 µM), without a hit: at the top dose activation, most hits filed as activators; 2.5% of 73,000 active; also: potency is read from the fitted curve at half-maximal effect; % of control where 0% means no effect; nearly all actives have a fitted effect of over 55% in size
#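 Counterscreen for endogenous-receptor signalling: CNG-channel HEK 293 cells report cAMP rise by membrane depolarization. After 60 min dye equilibration with 100 uM RO 20-1724, compounds incubated 30 min before bottom-read fluorescence at 590 nm.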
# Caspase-7 inhib: allosteric or competitive inhibitors of human caspase-7 | P55210 | recombinant caspase-7, Ac-DEVD-AFC fluorescence rate | Potency, µM (titrated, usually from 57.5 µM), inactives show top-dose activity change, negative = inhibition, usual class: inhibitors | 0.02% of 75,000 active; active = well fitted inhibition curve with a large enough effect in the main read-out, with a control signal flat, not every such curve was filed as active; inconclusive = small, poorly fitted or top-dose-only effect, or a change in a side signal; also: potency is read from the fitted curve at half-maximal effect; % of control where 0% means no effect
# Target sequence (P55210 24-198 limits assumed): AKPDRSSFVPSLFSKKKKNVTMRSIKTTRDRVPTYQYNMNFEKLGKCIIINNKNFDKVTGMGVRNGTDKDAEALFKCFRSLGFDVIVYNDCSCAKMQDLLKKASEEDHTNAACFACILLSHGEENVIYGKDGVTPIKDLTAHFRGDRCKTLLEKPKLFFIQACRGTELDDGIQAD
# Target sequence (P55210 207-303 limits assumed): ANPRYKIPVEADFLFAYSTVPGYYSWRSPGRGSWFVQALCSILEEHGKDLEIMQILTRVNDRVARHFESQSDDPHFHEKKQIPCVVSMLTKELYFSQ
# GBA mod: alters purified human glucocerebrosidase activity. 1.1% of 48,000 active. Potency, µM. purified enzyme, resorufin glucoside fluorescence (screen aimed at inhibitors), 20 min. P04062. AID 360; in the data active = potency below about 15 µM; inconclusive = mostly about 16 µM to 33 µM;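 also: potency is read from the fitted curve at half-maximal effect; the screen sought inhibitors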
#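 Compounds titrated against 0.2 nM normal enzyme, 30 uM resorufin beta-D-glucopyranoside substrate, citrate/phosphate buffer with taurocholate and tween-20, pH 5.9. Reaction ran 20 min at room temperature; fluorescence (Ex 548/Em 600) gave AC50.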
# TSHR agonist: activates the human thyroid stimulating hormone receptor; Potency, µM (doses to about 57.1 µM), without a hit: at the highest dose activation, actives largely listed as activators; HEK293-CNG-TSHR cells (CNG channel as cAMP sensor), membrane potential dye, cAMP; 0.48% of 73,000 active; P16473; active = well fitted activation curve with a large enough effect in the main read-out, with a control signal flat, not every such curve was filed as active; inconclusive = small, poorly fitted or top-dose-only effect, or a change in a side signal; inactive = no such curve, though single readings can be large or run the other way; % of control where 0% means no effect;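 also: the control signal comes from parental cells without the receptor; potency is read from the fitted curve at half-maximal effect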
#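 cAMP rise detected as CNG-channel membrane depolarization by fluorescent dye (emission 590 nm), 30 min after compound, following 60 min dye loading containing 100 uM RO 20-1724 at room temperature. Cells: TSHR/CNG HEK 293, with parental CNG HEK 293 as control.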
# HEK293 cAMP cnt: raises cAMP in parental HEK293 cells lacking TSH receptor; activity change, negative = inhibition, % at 32.9 µM; parental HEK293 CNG biosensor, cAMP membrane potential fluorescence; shares compounds with TSHR agonist; 150 tested, under 10 active
# Numbers without * were called inactive; ? = inconclusive; · = not tested or not shown; [ ] = another dose, or the depositor's remark. Unless noted, calls follow the shape of the dose curve; as a rule, active = well fitted curve in the direction sought with a large enough effect; inconclusive = small, poorly fitted or top-dose-only effect, or another doubt; inactive = no such curve, though single readings can be large; an effect the other way counts as inactive or inconclusive.
SMILES,PK Bst,Caspase-1 inhib,HEK293 cAMP cs,Caspase-7 inhib,GBA mod,TSHR agonist,HEK293 cAMP cnt
CC(=O)OC(C(=O)c1ccccc1)c1ccccc1 (stereo unspecified),·,0.5%,16.9%,-0.6%,·,11.6%,·
COc1cc(NC(=O)c2cc(-n3cnnc3)ccc2Cl)cc(OC)c1,·,-1.2%,6.1%,-3.3%,>76.9,·,-1.3[25.6 µM]
CC(=O)Nc1ccc(S(=O)(=O)N(C)c2ccccc2)cc1,·,0.7%,0.8%,0.9%,·,0.794µM*,4.5
Cc1ccc(C2C=C(c3ccc4c(c3)OCO4)Nc3ncnn32)cc1 (stereo unspecified),>57,·,25.6%,?,>76.9,·,·
COC(=O)NC(c1cccc(C)c1)[C@]1(C(C)=O)CCOC1=O (stereo partly specified),·,1.6%[11.5 µM],13.0%[11.4 µM],-2.1%[11.5 µM],·,2.9%[11.4 µM],·
COc1cc(OC)cc(C(=O)N2c3ccc(F)cc3CCC2C)c1 (stereo unspecified),>57,-1.8%,30.0%,-1.3%,>76.9,12.6µM*,12.3
O=C(c1cc(-c2cccs2)on1)N1CCCc2ccccc21,·,-0.4%,?,-1.8%,·,?,?
COC(=O)C1=C(C)NC(C)=C(C(=O)OC)C1c1ccc(OC(=O)c2ccco2)cc1,·,-14.9%,8.9%,-16.4%,·,20µM*,-8.8
CN1/C(=C\C(=O)COC(=O)C2COc3ccccc3O2)C(C)(C)c2ccccc21 (stereo unspecified),>57,-11.2%,3.0%,-8.9%,>76.9,16.1%,·
CC(C)N(Cc1ccccc1)S(=O)(=O)c1n[nH]c(C(C)(C)C)n1,·,-4.8%[11.5 µM],8.7%[11.4 µM],1.7%[11.5 µM],·,3.8%[11.4 µM],·
O=C(CSc1ncccc1-c1nc2ccccc2[nH]1)NCc1ccco1,·,-12.0%,-2.7%,-13.4%,·,-0.6%,·
COc1c(-c2coc3cc4c(cc3c2=O)CC(O)C(C)(C)O4)ccc2c1C=CC(C)(C)O2 (stereo unspecified),·,-2.9%,·,-6.5%,·,·,·
O=C(NCc1ccco1)c1cc(-c2ccccc2)c(N2CCOCC2)s1,>57,-8.2%,-0.5%,-2.2%,>76.9,-7.0%,-61.5[25.6 µM]
Nc1nc(C(=O)O)c(N=Nc2ccccc2)c(=O)[nH]1,·,-1.0%[11.5 µM],16.1%[11.4 µM],-0.6%[11.5 µM],·,1.5%[11.4 µM],·
COC(=O)C1=C(C)OC(N)=C(C#N)C1C1CCCCC1 (stereo unspecified),>57,-1.0%,24.6%,0.9%,>76.9,12.6µM*,16.5
COC(=O)C1=C(C)OC(N)=C(C#N)C1c1c(C)nn(-c2ccccc2)c1Cl (stereo unspecified),>57,-0.9%,15.3%,-0.9%,>76.9,6.31µM*,6.0
Cc1nnc(SCC2=C(C(=O)O)N3C(=O)C(NC(=O)Cn4cnnn4)[C@@H]3SC2)s1 (stereo partly specified),·,-1.7%,·,-2.9%,·,·,·

# Screening results: PubChem, National Center for Advancing Translational Sciences (NCATS)
